Our source for the outcome and AC50 values is PubChem BioAssay (EPA / NIEHS).

The source made the active and inactive calls. How the source made its calls: active means hit-call score of the fitted dose curve at least 0.9, where 1 is the maximum; inactive means score below 0.9.

Read-out in assay [1]: urokinase plasminogen activator (uPA), PLAU (gene 5328)
In words: BSK_KF3CT_uPA: BioMAP Diversity Plus: KF3CT Assay for urokinase plasminogen activator (uPA) Biomarker Activity (AID 2283075). As to conditions: primary human keratinocytes with fibroblasts; actives raise or lower the signal. The essentials:
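ELISA readout of uPA, analyzed for signal gain or loss relative to DMSO, from a human primary keratinocyte–foreskin fibroblast co-culture measured 24 h after chemical treatment.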

Read-out in assay [2]: CD40, CD40 (gene 958)
Kind of assay: BSK_LPS_CD40: BioMAP Diversity Plus: LPS Assay for CD40 Biomarker Activity (AID 2283076). As to conditions: primary human HUVEC with PBMC; actives raise or lower the signal. The essentials: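 Primary human umbilical vein endothelial cells co-cultured with peripheral blood mononuclear cells, LPS-stimulated, were dosed with chemical and read 24 h later. CD40 levels were measured by ELISA and fitted bidirectionally against DMSO as negative control and baseline.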

Read-out in assay [3]: E-selectin (Homo sapiens) (UniProt P16581)
Kind of assay: BSK_LPS_Eselectin: BioMAP Diversity Plus: LPS Assay for Eselectin Biomarker Activity (AID 2283077). As to conditions: primary human HUVEC with PBMC; actives raise or lower the signal. The essentials: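 Human umbilical vein endothelial cells co-cultured with peripheral blood mononuclear cells under LPS stimulation; E-selectin measured by ELISA 24 h after chemical dosing. Activity fitted bidirectionally against DMSO as negative control and baseline.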

Read-out in assay [4]: Interleukin-8 (IL8), CXCL8 (gene 3576)
In words: BSK_LPS_IL8: BioMAP Diversity Plus: LPS Assay for Interleukin-8 (IL8) Biomarker Activity (AID 2283078). Particulars: primary human HUVEC with PBMC; actives raise or lower the signal. The gist of the method: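 Human umbilical vein endothelial cells co-cultured with PBMC were stimulated with LPS; IL-8 levels were measured by ELISA 24 h after chemical dosing. Activity was fitted bidirectionally against DMSO as negative control and baseline.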

Assay [5] is described as follows: BSK_LPS_SRB: Viability Assessment in the BioMAP Diversity Plus: LPS Assay (AID 2283079).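 Further: total protein by sulforhodamine B absorbance as a cytotoxicity measure; measured one day after compound addition; fitted in both directions against DMSO so loss or gain of signal counts.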 As to conditions: primary human HUVEC with PBMC. The gist of the method:
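Human umbilical vein endothelial cells co-cultured with PBMC (LPS system) were dosed for 24 h. Total protein was stained with 0.1% sulforhodamine B after 10% TCA fixation, read at 560 nm, and fitted bidirectionally against DMSO baseline.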

Read-out in assay [6]: Interleukin-1 alpha (IL1a), IL1A (gene 3552)
In words: BSK_LPS_IL1a: BioMAP Diversity Plus: LPS Assay for Interleukin-1 alpha (IL1a) Biomarker Activity (AID 2283080). Particulars: primary human HUVEC with PBMC; actives raise or lower the signal. The essentials: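 Human umbilical vein endothelial cells co-cultured with peripheral blood mononuclear cells were LPS-stimulated and exposed to test chemicals for 24 h. IL-1 alpha was quantified by ELISA, with bidirectional curve fitting against DMSO as the negative control and baseline.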

Read-out in assay [7]: Monocyte Chemoattractant Protein-1 (MCP1), CCL2 (gene 6347)
In words: BSK_LPS_MCP1: BioMAP Diversity Plus: LPS Assay for Monocyte Chemoattractant Protein-1 (MCP1) Biomarker Activity (AID 2283081). As to conditions: primary human HUVEC with PBMC; actives raise or lower the signal. The essentials: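 HUVEC plus PBMC co-culture (human primary cells, LPS system) exposed to test chemical for 24 h; MCP-1 measured by ELISA. Bidirectional curve fitting against DMSO baseline; parallel SRB total-protein staining flags overt cytotoxicity.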

Assay [8] can be described thus: BSK_LPS_PGE2: BioMAP Diversity Plus: LPS Assay for Prostaglandin E2 (PGE2) Biomarker Activity (AID 2283082). As to conditions: primary human HUVEC with PBMC; actives raise or lower the signal. The essentials:
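LPS-activated HUVEC/PBMC co-culture; cmpd dosed, 24 h; PGE2 by ELISA; bidirectional fit vs DMSO; SRB (0.1%, TCA-fixed, 560 nm) in parallel plates for overt cytotox.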

Read-out in assay [9]: Macrophage colony-stimulating factor (MCSF), CSF1 (gene 1435)
Kind of assay: BSK_LPS_MCSF: BioMAP Diversity Plus: LPS Assay for Macrophage colony-stimulating factor (MCSF) Biomarker Activity (AID 2283083). Particulars: primary human HUVEC with PBMC; actives raise or lower the signal. The essentials: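 Human umbilical vein endothelial cells co-cultured with peripheral blood mononuclear cells were exposed to compound for 24 h. M-CSF levels were measured by ELISA, and bidirectional curve fitting used DMSO as the negative control and baseline.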

Read-out in assay [10]: Tissue Factor, F3 (gene 2152)
Kind of assay: BSK_LPS_TissueFactor: BioMAP Diversity Plus: LPS Assay for Tissue Factor Biomarker Activity (AID 2283084). Particulars: primary human HUVEC with PBMC; actives raise or lower the signal. The essentials: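 Human umbilical vein endothelial cells co-cultured with peripheral blood mononuclear cells were dosed and stimulated with LPS. Cell-surface CD142 was quantified by ELISA at 24 h. Activity was fitted bidirectionally against DMSO baseline.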

Read-out in assay [11]: Tumor necrosis factor (Homo sapiens) (UniProt P01375)
In words: BSK_LPS_TNFa: BioMAP Diversity Plus: LPS Assay for Tumour Necrosis Factor alpha (TNFa) Biomarker Activity (AID 2283085). Particulars: primary human HUVEC with PBMC; actives raise or lower the signal. The gist of the method:
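Read-out is ELISA of TNFa in primary human endothelial cell–PBMC co-cultures at 24 h after compound. Activity in either direction was fitted against DMSO.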

Read-out in assay [12]: Vascular cell adhesion molecule 1 (VCAM1), VCAM1 (gene 7412)
Kind of assay: BSK_LPS_VCAM1: BioMAP Diversity Plus: LPS Assay for Vascular cell adhesion molecule 1 (VCAM1) Biomarker Activity (AID 2283086). Particulars: primary human HUVEC with PBMC; actives raise or lower the signal. The gist of the method: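 HUVEC + PBMC co-culture, LPS system; compound 24 h; VCAM-1 by ELISA; bidirectional fit vs DMSO control; parallel SRB (0.1%, TCA-fixed, 560 nm) for cytotoxicity.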

Read-out in assay [13]: CD38, CD38 (gene 952)
Kind of assay: BSK_SAg_CD38: BioMAP Diversity Plus: SAg Assay for CD38 Biomarker Activity (AID 2283087). As to conditions: primary human HUVEC with PBMC; actives raise or lower the signal. The gist of the method: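 Human HUVEC plus PBMC co-culture stimulated with superantigen; CD38 measured by ELISA 24 h after chemical dosing. Fluorescence read-out, bidirectional fit against DMSO; cytotoxicity tracked in parallel by SRB and Alamar Blue.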

Read-out in assay [14]: CD40, CD40 (gene 958)
In words: BSK_SAg_CD40: BioMAP Diversity Plus: SAg Assay for CD40 Biomarker Activity (AID 2283088). Particulars: primary human HUVEC with PBMC; actives raise or lower the signal. The essentials:
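Human umbilical vein endothelial cells co-cultured with PBMC; CD40 levels measured by ELISA with fluorescence read-out 24 h after chemical dosing. Gain or loss of signal fitted bidirectionally against DMSO baseline.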

Read-out in assay [15]: CD69, CD69 (gene 969)
In words: BSK_SAg_CD69: BioMAP Diversity Plus: SAg Assay for CD69 Biomarker Activity (AID 2283089).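 On AC50: cell surface CD69 protein quantified by ELISA with fluorescence detection.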 As to conditions: primary human HUVEC with PBMC; actives raise or lower the signal. The essentials: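 Endothelial/PBMC co-culture; chemical added; 24 h incubation; CD69 ELISA with fluorescence detection; bidirectional fit vs DMSO.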

Read-out in assay [16]: Monocyte Chemoattractant Protein-1 (MCP1), CCL2 (gene 6347)
Kind of assay: BSK_SAg_MCP1: BioMAP Diversity Plus: SAg Assay for Monocyte Chemoattractant Protein-1 (MCP1) Biomarker Activity (AID 2283090). Particulars: primary human HUVEC with PBMC; actives raise or lower the signal. The essentials: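 MCP-1 levels in the endothelial–PBMC SAg co-culture were quantified by ELISA at 24 h post-dosing; both increases and decreases versus DMSO scored. Cytotoxicity monitored by SRB total protein in parallel cultures.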

Read-out in assay [17]: E-selectin (Homo sapiens) (UniProt P16581)
Kind of assay: BSK_SAg_Eselectin: BioMAP Diversity Plus: SAg Assay for Eselectin Biomarker Activity (AID 2283091). Particulars: primary human HUVEC with PBMC; actives raise or lower the signal. The gist of the method:
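HUVEC co-cultured with PBMC, compound dosed then read at 24 h; E-selectin measured by ELISA. Activity fitted bidirectionally against DMSO as negative control and baseline.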

Read-out in assay [18]: Monokine induced gamma interferon (MIG), CXCL9 (gene 4283)
In words: BSK_SAg_MIG: BioMAP Diversity Plus: SAg Assay for Monokine induced gamma interferon (MIG) Biomarker Activity (AID 2283092). As to conditions: primary human HUVEC with PBMC; actives raise or lower the signal. The gist of the method: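 Measures CXCL9 protein by ELISA in a human vascular primary-cell co-culture (umbilical vein endothelium with PBMC) 24 h after chemical addition. Activity is scored up or down from the DMSO control.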

Read-out in assay [19]: Interleukin-8 (IL8), CXCL8 (gene 3576)
In words: BSK_SAg_IL8: BioMAP Diversity Plus: SAg Assay for Interleukin-8 (IL8) Biomarker Activity (AID 2283094). As to conditions: primary human HUVEC with PBMC; actives raise or lower the signal. The essentials: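 ELISA read-out of IL-8 in a primary human vascular co-culture (umbilical vein endothelium plus PBMC), taken 24 h after compound addition. Values derive from bidirectional fits against DMSO negative controls.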

Sequence of Tumor necrosis factor (Homo sapiens) (P01375 whole entry, looked up): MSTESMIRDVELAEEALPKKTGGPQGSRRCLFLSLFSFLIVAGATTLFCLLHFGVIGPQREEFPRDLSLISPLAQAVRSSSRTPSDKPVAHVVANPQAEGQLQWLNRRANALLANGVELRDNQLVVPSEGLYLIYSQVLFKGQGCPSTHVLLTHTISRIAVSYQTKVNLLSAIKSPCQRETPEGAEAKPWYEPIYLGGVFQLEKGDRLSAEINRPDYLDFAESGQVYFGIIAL
Sequence of E-selectin (Homo sapiens) (P16581 whole entry, looked up): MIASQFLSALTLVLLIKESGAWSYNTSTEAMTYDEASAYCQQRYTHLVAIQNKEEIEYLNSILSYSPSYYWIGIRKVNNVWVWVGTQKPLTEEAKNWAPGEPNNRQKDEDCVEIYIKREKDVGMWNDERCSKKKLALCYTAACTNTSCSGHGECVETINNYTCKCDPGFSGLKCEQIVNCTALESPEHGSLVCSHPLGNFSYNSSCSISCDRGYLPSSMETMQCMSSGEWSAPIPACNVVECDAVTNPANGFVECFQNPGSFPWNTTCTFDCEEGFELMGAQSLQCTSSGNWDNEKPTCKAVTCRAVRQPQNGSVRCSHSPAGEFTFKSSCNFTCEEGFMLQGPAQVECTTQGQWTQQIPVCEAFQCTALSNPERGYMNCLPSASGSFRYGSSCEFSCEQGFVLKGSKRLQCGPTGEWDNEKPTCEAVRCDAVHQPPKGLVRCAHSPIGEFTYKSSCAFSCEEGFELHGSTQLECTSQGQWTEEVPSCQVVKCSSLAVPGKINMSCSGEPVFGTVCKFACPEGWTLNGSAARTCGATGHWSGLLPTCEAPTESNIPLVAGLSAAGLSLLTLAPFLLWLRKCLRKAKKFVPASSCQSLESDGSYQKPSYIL

Consider `CCCCCCC(CCCCCCCCCCC(=O)OCC(COC(C)=O)OC(C)=O)OC(C)=O` (configuration not stated), for which the outcome in assay [1], in assay [2], in [3], in assay [4], in [5] and in [6] was inactive. For the same molecule, the result in assay [7], in assay [8], in assay [9], in assay [10], in [11] and in assay [12] was inactive. Also, the result in [13], in [14], in assay [15], in assay [16], in assay [17] and in assay [18] was inactive. Further, in assay [19], the result was inactive.
In general, AC50 refers to the concentration giving half of the maximal activity seen. For `CC(=O)O[C@]1(C(C)=O)CC[C@H]2[C@@H]3C=C(Cl)C4=CC(=O)[C@@H]5C[C@@H]5[C@]4(C)[C@H]3CC[C@@]21C`, the outcome in [1], in assay [3], in assay [4], in [6], in assay [7] and in [8] was inactive. For the same molecule, the outcome in assay [9], in [10], in [11], in assay [12], in assay [13] and in assay [16] was inactive. The outcome in [17], in assay [18] and in assay [19] was inactive. Further, the AC50 in assay [2] is 31.5 µM (active); in assay [5], 30.9 µM (active); in [14], 30.1 µM (active); in assay [15], 30.5 µM (active).
As to `CC(=O)OCC(COC(C)=O)OC(C)=O`, the result in assay [1], in [2], in [3], in assay [4], in assay [5] and in assay [6] was inactive. The outcome in assay [7], in assay [8], in [9], in assay [10], in [11] and in assay [12] was inactive. In addition, the outcome in assay [13], in assay [14], in assay [15], in assay [16], in assay [17] and in [18] was inactive. The result in assay [19] was inactive.
